In the library only some 3.8% were active in any assay of this set; here they are far more common.
GLS inhibitor = qHTS for Inhibitors of Glutaminase (GLS); GLS enzymatic activity, qHTS titration; Potency, µM (doses to about 45.5 µM), for the others: top-dose activity change, negative = inhibition, hits mostly inhibitors; Glutaminase kidney isoform, mitochondrial (Homo sapiens), O94925; 410,000 compounds, 0.21% hits
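hKGA in 45 mM KH2PO4 (pH 8.2), 0.02% Tween-20 with compound, then 1mM L-Glutamine (stock as added) plus glutamate oxidase/HRP/Amplex red coupling mix. Fluorescence read initially and after 30 min at RT; signal change reflects glutamate formation.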
VDR inhibitor = Inhibitors of the vitamin D receptor (VDR): qHTS; AID 504847, 2011; Potency, µM, for inactives: max response, negative = inhibition, most hits filed as inhibitors; 400,000 compounds, 0.93% hits; VDR-SRC2-3 peptide fluorescence polarization, 2 h
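Fluorescence polarization assay of small-molecule disruption of VDR binding to coregulator peptide SRC2-3. Compounds and controls pin-transferred, then read after 2 h incubation at ambient room temperature.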
TrxR1 inh = qHTS Assay for Inhibitors of Mammalian Selenoprotein Thioredoxin Reductase 1 (TrxR1): qHTS | Thioredoxin reductase 1, cytoplasmic (Rattus norvegicus), O89049 | recombinant rTrxR1, NADPH fluorescence consumption, selenite substrate | Potency, µM (series often up to 114 µM), for the others: top-dose activity change, negative = inhibition, hits mostly inhibitors | 390,000 compounds, 1% hits; further: nearly all actives have a fitted effect of over 65% in size
Target sequence (O89049 whole entry, looked up): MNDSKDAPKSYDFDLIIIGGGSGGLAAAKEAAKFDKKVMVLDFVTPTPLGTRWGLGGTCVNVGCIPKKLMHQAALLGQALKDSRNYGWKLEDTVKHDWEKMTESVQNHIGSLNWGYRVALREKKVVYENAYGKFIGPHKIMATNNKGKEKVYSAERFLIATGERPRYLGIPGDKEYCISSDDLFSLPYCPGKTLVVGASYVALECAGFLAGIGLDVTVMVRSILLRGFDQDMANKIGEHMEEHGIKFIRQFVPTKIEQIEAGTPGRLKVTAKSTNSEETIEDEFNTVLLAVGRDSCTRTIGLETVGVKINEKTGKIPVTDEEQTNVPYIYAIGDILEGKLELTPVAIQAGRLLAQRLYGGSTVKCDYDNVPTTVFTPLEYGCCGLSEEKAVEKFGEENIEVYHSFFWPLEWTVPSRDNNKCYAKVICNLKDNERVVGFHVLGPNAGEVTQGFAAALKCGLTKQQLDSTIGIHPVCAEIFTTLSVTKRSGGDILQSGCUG
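Rat TrxR1 (90 nM in the dispensed reagent) was pre-reduced with 400 uM NADPH for 5 min at room temperature, then incubated with compound for 15 min. After 400 uM selenite was added, NADPH fluorescence (Ex 340/Em 450 nm) was followed for 8 min.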
TrxR1 substrate = qHTS Assay for Substrates of Mammalian Selenoprotein Thioredoxin Reductase 1 (TrxR1): qHTS; Thioredoxin reductase 1, cytoplasmic (Rattus norvegicus), O89049; purified TrxR1 substrate turnover, NADPH consumption readout; Potency, µM (titrated, usually from 114 µM), for the others: at the top dose activity change, negative = substrate turnover; 390,000 compounds, 0.01% hits; AID 588456, 2011; further: nearly all actives have a fitted effect of over 50% in size
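Rat TrxR1, dispensed at 90 nM, was prereduced with 400 uM NADPH (final) for 5 min at ~22 deg C, then incubated with compound 15 min before 400 uM selenite. A first-read NADPH fluorescence drop versus no-compound background flagged substrates.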
Sfp PPTase inh = qHTS Assay for Inhibitors of Bacillus subtilis Sfp phosphopantetheinyl transferase (PPTase); 4'-phosphopantetheinyl transferase ffp (Bacillus subtilis), Q9F4F7; Potency, µM, inactives show largest response in the series, negative = inhibition, usual class: inhibitors; 310,000 compounds, 3.5% hits; Biochemical Sfp PPTase activity, qHTS;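 further: the enzyme is Sfp with the accession as filed and its product quenches rhodamine fluorescence; 0% = enzyme reaction without inhibitor and -100% = no enzyme wells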
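Buffer: 50 mM Hepes-Na pH 7.6, 10 mM MgCl2, 0.01% Nonidet P-40, 0.01% BSA. Enzyme 15 nM, pre-exposed to compound 15 min; substrates then added and fluorescence change tracked over 30 min.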
KAT2A inh = qHTS Assay for Inhibitors of GCN5L2 | Histone acetyltransferase KAT2A (Homo sapiens), Q92830 | GCN5L2 HAT assay, ThioGlo1 CoA-SH fluorescence | Potency, µM (series often up to 58.9 µM), for inactives: at the highest dose activity change, negative = inhibition, most hits filed as inhibitors | 390,000 compounds, 0.21% hits
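ThioGlo1-coupled HAT assay: 20nM GCN5L2, 70uM acetyl-CoA, 75uM H3(1-25) peptide, pH 7.5. Fluorescence read at 340/540nm at start and after 20 min at room temperature.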
* marks the source's active call; other numbers are inactive results; ? = inconclusive; nt = not tested or not shown; [ ] = remark or other dose. The call rests on the fitted dose curve; in most records, active means well fitted curve in the direction sought with a large enough effect; inconclusive means small, poorly fitted or top-dose-only effect, or another doubt; inactive means no such curve, though single readings can be large; an effect the other way counts as inactive or inconclusive. Unless noted, on the % scale 0 is the no-effect control and ±100 the full control effect; potency means the concentration at half of the fitted maximal effect.

SMILES | GLS inhibitor | VDR inhibitor | TrxR1 inh | TrxR1 substrate | Sfp PPTase inh | KAT2A inh
O=C(Nc1cccc2cccnc12)c1c(Cl)cc(Cl)cc1Cl | nt | 3% | 19% | 1% | nt | nt
Cc1ccc(-c2cn(-c3ccccc3)c(=S)[nH]2)cc1C | 6% | -14% | -2% | -2% | -24% | -21%
O=C(CCN1CCN(c2ccccc2)CC1)Nc1ccccc1F | -4% | 1% | 21%[57.1 µM] | 9%[57.1 µM] | 15% | 1%
CCc1ccc(Nc2n[n+](C)c(-c3ccncc3)s2)cc1 | 8% | 79µM* | 7% | -15% | 79µM* | ?
CSc1ccc(NC(N)=S)cc1 | -2% | -19% | -10% | 0% | 5% | -10%
CCOc1ccc(S(=O)(=O)NCC(c2cccs2)S(=O)(=O)c2ccc(C)cc2)cc1 (configuration not stated) | 0% | 1% | 0.89µM* | 0%[57.1 µM] | nt | -14%
c1csc(C2Nc3cccc4cccc(c34)N2)c1 | 30% | ? | ? | -11% | ? | -10%
O=C(COC(=O)CSc1ccc([N+](=O)[O-])cc1)NCCCc1ccccc1 | 21% | 71µM* | -5% | -2% | -2% | -7%
O=C1CC(c2c(F)cccc2Cl)C2=C(COC2=O)N1 (configuration not stated) | 1% | -13% | 7%[57.1 µM] | 5%[57.1 µM] | 15% | -17%
CC(C)(C)OC(=O)NCCC(=O)Oc1ccc2ccc(=O)oc2c1 | 13% | -5% | 50µM* | 102% | 10% | -4%
CC(C)C12CN3CC(C(C)C)(CN(C1)C3c1ccc3c(c1)OCO3)C2=O (configuration not stated) | 0% | 10% | 6% | -8% | -3% | -5%
Cc1ccc(/C=c2/sc3n(c2=O)CCCN=3)o1 | 1% | -13% | ? | -12% | 20µM* | -29%
COc1cc(NS(=O)(=O)c2ccc(NC(=S)NC(=O)c3sc4cc(F)ccc4c3Cl)cc2)nc(OC)n1 | -3% | ? | -22% | -14% | 50µM* | 5%
CC1CCC/C(=C\Nc2ccc(O)cc2)C1=O (configuration not stated) | 19% | -30% | 20µM* | -14% | 45µM* | -15%
c1ccc(C2=Nn3c(Cn4nnc5ccccc54)nnc3SC2)cc1 | 2% | 9% | 30%[57.1 µM] | -13%[57.1 µM] | 24% | -6%
CC1(C(=O)N(CC(=O)NC2CCCC2)Cc2ccccc2)CC(=O)N=C2C=CC=CN21 (configuration not stated) | -14% | 2% | 5%[57.1 µM] | 98%[57.1 µM] | 14% | -4%
CCCOC(=O)c1ccc(NC(=O)c2nc3nc(C)cc(C)n3n2)cc1 | -12% | -7% | 32%[57.1 µM] | 10%[57.1 µM] | -11% | 22%
COC(=O)CC(c1ccc(C(C)C)cc1)n1cccc1 (configuration not stated) | -1% | -16% | -11% | -8% | 15% | 3%
O=C(/C=C/c1ccco1)NC(=S)Nc1ccc(N2CCCC2)cc1 | -7% | -20% | 50µM* | -18% | -29% | 2%
O=C(NCc1ccccc1)C(c1ccc(F)cc1)N(C(=O)c1csnn1)C1CCCC1 (configuration not stated) | -2% | -7% | 17%[57.1 µM] | 4%[57.1 µM] | 15% | -6%
Fc1cccc(CSc2ccc(-c3ccco3)nn2)c1 | 3% | -25% | ? | 3% | 16µM* | 4%
Oc1cccc(C(=S)N2CCCCC2)c1 | 0% | ? | 8%[57.1 µM] | 5%[57.1 µM] | 22µM* | 6%
CCN(CC)C(=O)CSc1nc2c(sc(=S)n2CC)c(=O)n1-c1ccccc1 | -6% | -1% | -3% | -9% | 8% | -3%
Cc1ccc(SC(=O)c2c(C)noc2-c2cc(C)on2)cc1 | 3% | ? | 40µM* | -6% | -17% | -10%
Cc1ccc(N(C(C)C(=O)Nc2ccccc2C(=O)N2CCOCC2)S(C)(=O)=O)cc1C (configuration not stated) | 4% | 8% | 0% | -6% | 7% | 2%
SMILES | GLS inhibitor | VDR inhibitor | TrxR1 inh | TrxR1 substrate | Sfp PPTase inh | KAT2A inh
Cc1cccc(OCc2nnc(SCCC(=O)O)n2-c2ccccc2)c1 | 8% | -5% | 9% | -3% | 50µM* | ?
CC(C(=O)OCC(=O)NC1CCCCC1)N1C(=O)c2ccccc2C1=O (configuration not stated) | 2% | -12% | 6% | 4% | nt | -6%
COc1cccc(C(=O)NN2C(=O)C3C4C=CC(O4)C3C2=O)c1 (configuration not stated) | 5% | 11% | 28µM* | -3% | ? | -11%
Cc1oc(-c2cccc(Cl)c2)nc1CN1CCCC(C(=O)N2CCN(c3ccc(F)cc3)CC2)C1 (configuration not stated) | 6% | -12% | -7% | -6% | nt | -1%
O=C(NCc1ccc(F)cc1)C(c1ccccc1)N(C(=O)c1csnn1)c1ccccc1 (configuration not stated) | 0% | -15% | 5%[57.1 µM] | 9%[0.0914 µM] | 9% | -1%
COC(=O)[C@@]1(Cc2ccc(F)cc2)[C@H]2c3cc(C(=O)N(C)C)n(Cc4ccc(C)o4)c3C[C@H]2CN1C(=O)c1ccccc1 | -24% | nt | nt | nt | 16µM* | nt
CCc1nc(-c2ccccc2)c2ccccn12 | -24% | -8% | 16%[57.1 µM] | 5%[57.1 µM] | 28µM* | -5%
Nc1cc(OC(=O)c2ccco2)nn1S(=O)(=O)c1ccc(F)cc1 | 63% | -29% | 7.1µM* | -4%[57.1 µM] | ? | -16%
CC(=O)N1N=C(c2ccc(C)cc2)OC1c1ccc(C)cc1 (configuration not stated) | -4% | -8% | -9% | -6% | 15% | -1%
CC1(C)CC(=O)C(C(c2ccc(F)cc2)C2C(=O)CC(C)(C)CC2=O)C(=O)C1 | -1% | -7% | 4%[57.1 µM] | -5%[57.1 µM] | -33% | -5%
CN(C)/[N+]([O-])=N/Oc1ccc([N+](=O)[O-])cc1[N+](=O)[O-] | nt | nt | 13µM* | -11% | nt | nt
O=C(c1noc2c1CCc1ccccc1-2)N1CCCc2ccccc21 | 1% | 1% | 0% | 3% | -2% | -2%
COc1ccc(C(=O)OCC(=O)Nc2cc(C)c(C)cc2[N+](=O)[O-])cc1 | 0% | -11% | 22% | -4% | -31% | 3%
CC(C)OC(=O)c1c(NC(=O)COc2cccc(Br)c2)sc2c1CCCC2 | -10% | -6% | -6% | 4% | nt | -5%
O=C(NCC(=O)N1CCN(S(=O)(=O)c2ccccc2)CC1)c1ccc2ccccc2c1 | -3% | -20% | 13% | -2% | nt | -17%

From PubChem BioAssay
